The values below come from PubChem BioAssay (EPA / NIEHS).

Active and inactive are the calls of the source. The calls were made as follows: active = hit-call score of the fitted dose curve at least 0.9, where 1 is the maximum; inactive = score below 0.9.

What all share (details): mRNA level, 48 h; actives raise or lower the signal
Read-out in test [1]: Fatty acid synthase (Homo sapiens) (UniProt P49327)
Briefly: LTEA_HepaRG_FASN: Life Technologies and Expression Analysis (LTEA) Assay for Fatty Acid Synthase (FASN) using HepaRG (AID 2283448). The method, boiled down: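 Differentiated HepaRG cells in serum-free induction medium exposed 48 h in duplicate to eight half-log concentrations, top 100 uM, 0.5% DMSO. FASN mRNA by qRT-PCR normalised to ACTB, GAPDH, POLR2A; bidirectional fit versus DMSO.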

Read-out in test [2]: Cyclin D2 (CCND2), CCND2 (gene 894)
Briefly: LTEA_HepaRG_CCND2: Life Technologies and Expression Analysis (LTEA) Assay for Cyclin D2 (CCND2) using HepaRG (AID 2283449).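 Also: CCND2 transcript measured by TaqMan qRT-PCR and normalised to three housekeeping genes.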 The method, boiled down:
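Chemicals in 0.5% DMSO, eight half-log concentrations from 100 uM top, were applied in duplicate for 48 h to human HepaRG cells in serum-free induction medium. CCND2 mRNA by TaqMan qRT-PCR, normalised to ACTB/GAPDH/POLR2A; bidirectional fit versus DMSO.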

Read-out in test [3]: Cyclin D1 (CCND1), CCND1 (gene 595)
Kind of test: LTEA_HepaRG_CCND1: Life Technologies and Expression Analysis (LTEA) Assay for Cyclin D1 (CCND1) using HepaRG (AID 2283451).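 As to AC50: TaqMan qRT-PCR transcript level normalised to ACTB GAPDH and POLR2A housekeeping genes.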 The gist of the method: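 qRT-PCR (Fluidigm 96.96 array) read-out of transcript level, housekeeping-normalized (ACTB/GAPDH/POLR2A). HepaRG cells, 48 h chemical exposure, 8-point half-log series from 100 uM, 0.5% DMSO vehicle; gain or loss relative to DMSO baseline.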

Read-out in test [4]: flavin-containing dimethylaniline monooxygenases 3 (FMO3), FMO3 (gene 2328)
Kind of test: LTEA_HepaRG_FMO3: Life Technologies and Expression Analysis (LTEA) Assay for flavin-containing dimethylaniline monooxygenases 3 (FMO3) using HepaRG (AID 2283453). The gist of the method:
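Differentiated HepaRG cells in serum-free induction medium, exposed 48 h in duplicate to 8 half-log concentrations up to 100 uM in 0.5% DMSO. FMO3 mRNA by qRT-PCR, normalized to ACTB, GAPDH, POLR2A; bidirectional fit vs DMSO.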

Read-out in test [5]: Cytochrome P450 (CYP1A1), CYP1A1 (gene 1543)
Briefly: LTEA_HepaRG_CYP1A1: Life Technologies and Expression Analysis (LTEA) Assay for Cytochrome P450 (CYP1A1) using HepaRG (AID 2283454). The method, boiled down: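 qRT-PCR read-out: CYP1A1 transcript normalized to three housekeeping genes, fitted bidirectionally against 0.5% DMSO vehicle baseline. Human HepaRG cells, 48 h chemical exposure, 8-point half-log series topping at 100 uM.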

Read-out in test [6]: CFLAR gene, CFLAR (gene 8837)
Kind of test: LTEA_HepaRG_CFLAR: Life Technologies and Expression Analysis (LTEA) Assay for CFLAR gene using HepaRG (AID 2283455). The method, boiled down:
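Differentiated HepaRG cells in serum-free induction medium were exposed 48 h in duplicate to eight half-log concentrations up to 100 uM in 0.5% DMSO; mRNA measured by TaqMan qRT-PCR, normalized to ACTB, GAPDH, POLR2A; bidirectional fitting versus DMSO.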

Read-out in test [7]: Forkhead box O1 (FOXO1), FOXO1 (gene 2308)
Briefly: LTEA_HepaRG_FOXO1: Life Technologies and Expression Analysis (LTEA) Assay for Forkhead box O1 (FOXO1) using HepaRG (AID 2283456). The gist of the method:
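Differentiated HepaRG cells, in serum-free induction medium with 0.5% DMSO, exposed 48 h in duplicate to 8-point half-log series from 100 uM. FOXO1 mRNA measured by TaqMan qRT-PCR, normalized to ACTB, GAPDH, POLR2A; bidirectional fit versus DMSO.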

Read-out in test [8]: growth arrest and DNA damage 45 (GADD45A), GADD45A (gene 1647)
Briefly: LTEA_HepaRG_GADD45A: Life Technologies and Expression Analysis (LTEA) Assay for growth arrest and DNA damage 45 (GADD45A) using HepaRG (AID 2283458). The gist of the method: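 Differentiated HepaRG cells exposed 48 h in serum-free induction medium to 8 concentrations, top 100 uM in half-log steps, 0.5% DMSO. GADD45A mRNA quantified by qRT-PCR, normalized to ACTB, GAPDH and POLR2A; bidirectional fit versus DMSO.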

Read-out in test [9]: Forkhead box O3 (FOXO3), FOXO3 (gene 2309)
Kind of test: LTEA_HepaRG_FOXO3: Life Technologies and Expression Analysis (LTEA) Assay for Forkhead box O3 (FOXO3) using HepaRG (AID 2283459). The method, boiled down:
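Differentiated human HepaRG cells, 48 h post-plating, exposed in duplicate for 48 h in serum-free induction medium; 8-point half-log series from 100 uM in 0.5% DMSO. FOXO3 mRNA by TaqMan qRT-PCR, normalized to ACTB/GAPDH/POLR2A; bidirectional fit versus DMSO.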

Read-out in test [10]: catalase (CAT), CAT (gene 847)
Briefly: LTEA_HepaRG_CAT: Life Technologies and Expression Analysis (LTEA) Assay for catalase (CAT) using HepaRG (AID 2283452). The method, boiled down:
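HepaRG cells in serum-free induction medium, 0.5% DMSO vehicle, exposed 48 h in duplicate over 8 half-log concentrations from 100 uM. CAT mRNA measured by qRT-PCR, normalized to ACTB, GAPDH, POLR2A; bidirectional fit versus DMSO.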

Read-out in test [11]: Tumor necrosis factor receptor superfamily member 6 (Homo sapiens) (UniProt P25445)
Briefly: LTEA_HepaRG_FAS: Life Technologies and Expression Analysis (LTEA) Assay for Fas cell surface death receptor (FAS) using HepaRG (AID 2283447). The method, boiled down:
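Differentiated HepaRG cells in serum-free induction medium were exposed 48 h to 8 half-log concentrations up to 100 uM in 0.5% DMSO, in duplicate. FAS mRNA was measured by qRT-PCR normalised to ACTB, GAPDH and POLR2A; bidirectional fit versus DMSO.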

Read-out in test [12]: Cyclin Dependent Kinase Inhibitor 1A (CDKN1A), CDKN1A (gene 1026)
Kind of test: LTEA_HepaRG_CDKN1A: Life Technologies and Expression Analysis (LTEA) Assay for Cyclin Dependent Kinase Inhibitor 1A (CDKN1A) using HepaRG (AID 2283450). The gist of the method: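 HepaRG, 48 h dosing, 8-pt half-log series from 100 uM top, 0.5% DMSO vehicle, duplicates. Readout: TaqMan qRT-PCR of CDKN1A transcript, housekeeping-normalized (ACTB, GAPDH, POLR2A). Up/down curve fit relative to DMSO.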

Chain of Fatty acid synthase (Homo sapiens) (P49327 whole entry, looked up): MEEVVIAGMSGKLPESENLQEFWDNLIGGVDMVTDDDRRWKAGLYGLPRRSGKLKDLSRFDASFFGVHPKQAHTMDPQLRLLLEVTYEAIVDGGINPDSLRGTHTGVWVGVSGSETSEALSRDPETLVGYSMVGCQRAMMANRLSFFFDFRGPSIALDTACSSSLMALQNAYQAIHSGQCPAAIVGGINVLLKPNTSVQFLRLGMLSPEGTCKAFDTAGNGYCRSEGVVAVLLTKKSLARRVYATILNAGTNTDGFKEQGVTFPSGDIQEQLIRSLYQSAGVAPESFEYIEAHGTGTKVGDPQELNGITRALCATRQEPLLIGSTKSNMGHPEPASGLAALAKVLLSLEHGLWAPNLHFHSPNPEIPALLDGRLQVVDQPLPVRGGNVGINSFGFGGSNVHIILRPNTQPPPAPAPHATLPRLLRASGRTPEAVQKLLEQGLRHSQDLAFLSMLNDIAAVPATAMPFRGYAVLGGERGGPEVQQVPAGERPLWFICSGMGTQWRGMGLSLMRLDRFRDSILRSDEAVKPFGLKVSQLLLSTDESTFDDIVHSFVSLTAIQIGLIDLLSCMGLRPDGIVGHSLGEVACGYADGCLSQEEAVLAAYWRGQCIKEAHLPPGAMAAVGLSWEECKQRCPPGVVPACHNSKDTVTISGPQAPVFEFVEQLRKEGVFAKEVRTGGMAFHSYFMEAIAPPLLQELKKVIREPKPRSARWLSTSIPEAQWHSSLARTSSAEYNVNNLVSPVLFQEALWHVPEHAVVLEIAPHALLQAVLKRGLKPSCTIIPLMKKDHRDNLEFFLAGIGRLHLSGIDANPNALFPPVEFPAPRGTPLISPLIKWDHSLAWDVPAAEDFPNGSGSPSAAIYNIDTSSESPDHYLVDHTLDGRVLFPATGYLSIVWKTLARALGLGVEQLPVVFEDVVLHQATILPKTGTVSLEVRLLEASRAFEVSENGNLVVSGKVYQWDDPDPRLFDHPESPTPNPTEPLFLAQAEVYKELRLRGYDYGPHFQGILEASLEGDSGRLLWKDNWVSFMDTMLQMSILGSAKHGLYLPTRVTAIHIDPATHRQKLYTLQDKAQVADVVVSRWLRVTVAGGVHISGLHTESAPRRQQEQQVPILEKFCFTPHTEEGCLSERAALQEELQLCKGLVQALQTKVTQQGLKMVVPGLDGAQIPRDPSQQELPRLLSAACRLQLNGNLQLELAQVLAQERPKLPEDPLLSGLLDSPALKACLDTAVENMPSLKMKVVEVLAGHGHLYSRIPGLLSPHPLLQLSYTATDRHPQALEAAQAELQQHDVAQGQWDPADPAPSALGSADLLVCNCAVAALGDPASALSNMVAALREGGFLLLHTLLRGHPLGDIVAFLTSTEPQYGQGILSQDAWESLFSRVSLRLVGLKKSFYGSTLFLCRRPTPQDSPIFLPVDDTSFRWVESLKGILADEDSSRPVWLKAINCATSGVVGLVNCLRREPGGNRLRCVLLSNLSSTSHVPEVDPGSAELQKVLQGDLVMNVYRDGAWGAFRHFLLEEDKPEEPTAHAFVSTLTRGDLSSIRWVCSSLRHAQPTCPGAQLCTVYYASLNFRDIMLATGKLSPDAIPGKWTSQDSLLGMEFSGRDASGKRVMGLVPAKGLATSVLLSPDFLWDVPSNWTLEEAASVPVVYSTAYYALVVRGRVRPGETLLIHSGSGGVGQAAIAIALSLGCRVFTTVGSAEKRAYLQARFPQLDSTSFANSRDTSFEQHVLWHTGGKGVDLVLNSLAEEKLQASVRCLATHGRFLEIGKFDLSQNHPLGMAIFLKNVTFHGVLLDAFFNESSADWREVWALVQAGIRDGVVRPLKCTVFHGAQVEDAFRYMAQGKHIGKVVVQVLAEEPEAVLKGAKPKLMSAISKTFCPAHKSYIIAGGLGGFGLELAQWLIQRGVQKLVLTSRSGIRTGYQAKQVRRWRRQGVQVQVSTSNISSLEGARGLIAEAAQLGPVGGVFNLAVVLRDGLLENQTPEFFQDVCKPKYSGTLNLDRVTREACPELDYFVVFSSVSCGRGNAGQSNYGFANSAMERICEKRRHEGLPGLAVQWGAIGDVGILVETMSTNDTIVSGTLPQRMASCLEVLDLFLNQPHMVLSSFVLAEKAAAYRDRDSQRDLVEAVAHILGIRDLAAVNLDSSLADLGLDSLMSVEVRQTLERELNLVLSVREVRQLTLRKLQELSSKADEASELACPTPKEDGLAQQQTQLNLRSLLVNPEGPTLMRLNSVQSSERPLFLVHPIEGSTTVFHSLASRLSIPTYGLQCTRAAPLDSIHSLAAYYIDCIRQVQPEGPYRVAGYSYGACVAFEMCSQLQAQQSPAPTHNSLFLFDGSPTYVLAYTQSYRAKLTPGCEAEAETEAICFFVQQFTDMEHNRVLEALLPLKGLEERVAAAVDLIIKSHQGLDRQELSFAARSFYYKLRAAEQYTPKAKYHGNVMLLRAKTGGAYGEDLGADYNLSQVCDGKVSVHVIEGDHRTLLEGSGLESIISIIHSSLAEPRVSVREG

Turning to `O=c1n(Cl)c(=O)n(Cl)c(=O)n1Cl`, the outcome in [1], in test [2], in test [3], in [4], in [6] and in test [7] was inactive. For the same compound, the compound was classed as inactive in test [8] and in test [9]. In test [5], the AC50 was 60.2 µM (active).
As to `Nc1c(Cl)c(Cl)nc(C(=O)O)c1Cl`, the result in test [1], in test [2], in [3], in [10], in [4] and in [6] was inactive. Also, the compound was classed as inactive in test [7], in test [8] and in [9]. In addition, the AC50 in [5] is 50 µM (active).
Turning to `CC(C)N1C(=O)c2ccccc2NS1(=O)=O`, the compound was classed as inactive in test [11], in test [1], in test [2], in [3], in test [10] and in [4]. Also, the outcome in [5], in [6], in [7], in test [8] and in test [9] was inactive.
Take `CS(=O)(=O)c1ccc(C(=O)C2C(=O)CCCC2=O)c([N+](=O)[O-])c1`: the call in test [11], in test [1], in test [2], in test [3], in test [10] and in [4] was inactive. In addition, the result in test [6], in test [7], in [8] and in test [9] was inactive. Besides, the AC50 in [5] is 19.1 µM (active).
Take `Nc1c(Cl)c(F)nc(OCC(=O)O)c1Cl`: the result in test [11], in test [1], in [2], in test [3], in [4] and in test [5] was inactive. For the same compound, the outcome in test [6], in test [7], in [8] and in test [9] was inactive.
As to `COc1ccc(-c2ccccc2)cc1NNC(=O)OC(C)C`, the compound was classed as inactive in test [11], in test [1], in test [2], in [12], in test [3] and in test [4]. The compound was classed as inactive in test [6], in test [7], in test [8] and in [9]. In test [5], the AC50 is 75.1 µM (active).
For the compound `COCC(C)N(C(=O)CCl)c1c(C)csc1C` (stereo unspecified), the result in [11], in [1], in [12], in [3], in [4] and in [6] was inactive. The outcome in test [7] and in test [8] was inactive. Moreover, in test [5], the AC50 was 50 µM (active).
`O=P(O)(O)CCCl`: the compound was called inactive in test [1], in test [10], in [4], in test [5], in [6] and in test [7]. Besides, the compound was classed as inactive in [8] and in [9]. The half-maximal activity concentration (AC50) in test [3] was 0.261 µM (active).
On to `O=C(O)c1c(Cl)ccc2cc(Cl)cnc12`, for which the compound was classed as inactive in [1], in test [2], in test [12], in test [3], in test [4] and in test [5]. The call in test [6], in [7] and in test [9] was inactive. The AC50 in [8] is 0.00381 µM (active).
As for `CSC(=O)c1c(C(F)F)nc(C(F)(F)F)c(C(=O)SC)c1CC(C)C`, the call in test [1], in test [2], in [3], in test [6], in test [7] and in [8] was inactive. In [9], the compound was classed as inactive. Besides, the AC50 in test [4] was 86.8 µM (active); in [5], 17.1 µM (active).
With `COC(=O)N(C(=O)N1CO[C@@]2(C(=O)OC)Cc3cc(Cl)ccc3C2=N1)c1ccc(OC(F)(F)F)cc1`, the call in test [11], in [2], in test [12], in [3], in [7] and in [8] was inactive. Moreover, the result in test [9] was inactive. In addition, the AC50 is 18.8 µM (active) in [1]; 40 µM (active) in test [10]; 40 µM (active) in [4]; 5.08 µM (active) in test [5]; 29.8 µM (active) in test [6].

One may read the AC50 as the concentration at which the activity in the assay is half-maximal.
